Experimental data published in PubChem BioAssay AID1159580 (chemical genetic matrix, 2015).
Several values for one entry are separate records, joined by “and”; a condition that tells them apart may be missing. Identical values can stand only once. Screen size: about 5,500 compounds; about 2,000 (36%) were called active. Not shown: some 18% with an inconclusive outcome. Rule as the data show it: active = normalized growth mostly below about 0.91 (no sharp cut-off); inconclusive = no clear call, values can overlap the other calls; inactive = mostly above about 0.92. The list shows a part of the results.

Experiment: chemical genetic growth profiling, strain panel (AID 1159580);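 also: tested at 20 µM; growth read once vehicle control cultures reached saturation at 30 °C; 1 = growth at the plate median or of vehicle wells; lower values mean less growth of the strain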
Conditions: S. cerevisiae deletion strains, growth OD

Measured: normalized growth

Oc1c(Cl)cc(Cl)c(Cl)c1Cc1c(O)c(Cl)cc(Cl)c1Cl
active: locus YAL021C, strain ccr4, active compounds read low 0.0649 | locus YAL026C, strain drs2, active compounds read low 0.0639 | locus YAL030W, strain snc1, active compounds read low 0.0572 | locus YBL061C, strain skt5, active compounds read low 0.0628 | locus YBR009C, strain hhf1, active compounds read low 0.0575 | locus YBR021W, strain FUR4, active compounds read low 0.0863 | locus YBR023C, strain chs3, active compounds read low 0.0623 | locus YBR171W, strain sec66, active compounds read low 0.0838 | locus YBR229C, strain ROT2, active compounds read low 0.0457 | locus YBR231C, strain swc5, active compounds read low 0.0612 | locus YBR279W, strain paf1, active compounds read low 0.0633 | locus YCL011C, strain gbp2, active compounds read low 0.0558 | locus YCL016C, strain dcc1, active compounds read low 0.0684 | locus YCL029C, strain bik1, active compounds read low 0.0602 | locus YCL061C, strain MRC1, active compounds read low 0.064 | locus YCL069W, strain vba3, active compounds read low 0.0605 | locus YCR088W, strain abp1, active compounds read low 0.0632 | locus YDL005C, strain med2, active compounds read low 0.0765 | locus YDL035C, strain GPR1, active compounds read low 0.0447 | locus YDL040C, strain nat1, active compounds read low 0.0596 | locus YDL074C, strain BRE1, active compounds read low 0.0681 | locus YDL101C, strain DUN1, active compounds read low 0.0525 | locus YDL185W, strain tfp1, active compounds read low 0.0761 | locus YDL192W, strain arf1, active compounds read low 0.0596 | locus YDR001C, strain nth1, active compounds read low 0.0623 | locus YDR069C, strain doa4, active compounds read low 0.0643 | locus YDR101C, strain arx1, active compounds read low 0.0573 | locus YDR137W, strain rgp1, active compounds read low 0.108 | locus YDR159W, strain sac3, active compounds read low 0.111 | locus YDR162C, strain NBP2, active compounds read low 0.0454 | locus YDR195W, strain ref2 0.126 | locus YDR297W, strain sur2, active compounds read low 0.0566 | locus YDR318W, strain mcm21, active compounds read low 0.0637 | locus YDR334W, strain swr1, active compounds read low 0.0669 | locus YDR335W, strain msn5, active compounds read low 0.061 | locus YDR388W, active compounds read low 0.0571 | locus YDR392W, strain spt3, active compounds read low 0.0734 | locus YDR502C, strain sam2, active compounds read low 0.0651 | locus YEL003W, strain gim4, active compounds read low 0.0558 | locus YEL037C, strain rad23, active compounds read low 0.0567 | locus YEL061C, strain CIN8 (second series), active compounds read low 0.0634 | locus YEL061C, strain CIN8, active compounds read low 0.0485 | locus YER015W, strain faa2, active compounds read low 0.065 | locus YER016W, strain bim1, active compounds read low 0.0638 | locus YER110C, active compounds read low 0.0729 | locus YER111C, strain swi4, active compounds read low 0.0725 | locus YER155C, strain BEM2 (second series), active compounds read low 0.0878 | locus YER155C, strain BEM2, active compounds read low 0.0604 | locus YER167W, strain BCK2, active compounds read low 0.0476 | locus YFR010W, strain ubp6, active compounds read low 0.0712 | locus YGL078C, strain dbp3, active compounds read low 0.108 | locus YGL086W, strain mad1, active compounds read low 0.0548 | locus YGL167C, strain pmr1, active compounds read low 0.0813 | locus YGL173C, strain kem1, active compounds read low 0.0685 | locus YGL227W, strain vid30, active compounds read low 0.0622 | locus YGL240W, strain doc1, active compounds read low 0.0737 | locus YGL248W, strain PDE1, active compounds read low 0.0447 | locus YGL253W, strain hxk2, active compounds read low 0.0537 | locus YGR135W, strain pre9, active compounds read low 0.0633 | locus YGR252W, strain gcn5, active compounds read low 0.179 | locus YHR013C, strain ard1, active compounds read low 0.108 | locus YHR027C, strain rpn1, active compounds read low 0.0624 | locus YHR030C, strain SLT2, active compounds read low 0.0509 and 0.0952 | locus YHR079C, strain IRE1 (second series), active compounds read low 0.0571 | locus YHR079C, strain IRE1, active compounds read low 0.137 | locus YHR094C, strain hxt1, active compounds read low 0.0585 | locus YHR129C, strain ARP1, active compounds read low 0.0547 | locus YHR142W, strain chs7, active compounds read low 0.0728 | locus YHR200W, strain rpn10, active compounds read low 0.0603 | locus YIL066C, strain RNR3, active compounds read low 0.0457 | locus YIL073C, strain SPO22, active compounds read low 0.0959 | locus YIL125W, strain kgd1, active compounds read low 0.0781 | locus YIR030C, strain dcg1, active compounds read low 0.0579 | locus YJL092W, strain hpr5, active compounds read low 0.0606 | locus YJL095W, strain BCK1 (second series), active compounds read low 0.0579 | locus YJL095W, strain BCK1, active compounds read low 0.0575 and 0.0959 | locus YJL115W, strain asf1, active compounds read low 0.0753 | locus YJL129C, strain trk1, active compounds read low 0.0909 | locus YJL134W, strain LCB3, active compounds read low 0.0469 | locus YJL154C, strain vps35, active compounds read low 0.0611 | locus YJL164C, strain tpk1, active compounds read low 0.0591 | locus YJL166W, strain qcr8, active compounds read low 0.0615 | locus YJL168C, strain set2, active compounds read low 0.0584 | locus YJL187C, strain SWE1 (second series), active compounds read low 0.0437 | locus YJR043C, strain POL32, active compounds read low 0.0543 | locus YJR066W, strain TOR1, active compounds read low 0.0109 | locus YKL009W, strain mrt4, active compounds read low 0.13 | locus YKL068W, active compounds read low 0.0876 | locus YKL085W, strain MDH1 (second series), active compounds read low 0.0638 | locus YKL085W, strain MDH1, active compounds read low 0.0638 | locus YKL160W, strain elf1, active compounds read low 0.0626 | locus YKL190W, strain CNB1, active compounds read low 0.0457 | locus YKR001C, strain vps1, active compounds read low 0.064 | locus YKR026C, strain gcn3, active compounds read low 0.063 | locus YKR091W, strain srl3, active compounds read low 0.058 | locus YLL001W, strain dnm1, active compounds read low 0.0618 | locus YLL026W, active compounds read low 0.0568 | locus YLL041C, strain sdh2, active compounds read low 0.0572 | locus YLR027C, strain aat2, active compounds read low 0.0557 | locus YLR039C, strain RIC1, active compounds read low 0.101 | locus YLR058C, strain SHM2, active compounds read low 0.0462 | locus YLR102C, strain apc9, active compounds read low 0.0599 | locus YLR113W, strain HOG1, active compounds read low 0.119 | locus YLR221C, strain rsa3, active compounds read low 0.064 | locus YLR258W, strain gsy2, active compounds read low 0.0646 | locus YLR262C, strain YPT6 (second series), active compounds read low 0.0785 | locus YLR262C, strain YPT6, active compounds read low 0.114 | locus YLR268W, strain sec22, active compounds read low 0.0689 | locus YLR320W, strain mms22, active compounds read low 0.0782 | locus YLR330W, strain CHS5, active compounds read low 0.0515 | locus YLR342W, strain FKS1 (second series), active compounds read low 0.0549 | locus YLR342W, strain FKS1, active compounds read low 0.0674 | locus YLR357W, strain rsc2, active compounds read low 0.132 | locus YLR370C, strain arc18, active compounds read low 0.0635 | locus YLR371W, strain rom2, active compounds read low 0.0617 | locus YLR384C, strain iki3, active compounds read low 0.0627 | locus YLR418C, strain cdc73, active compounds read low 0.102 | locus YML016C, strain PPZ1, active compounds read low 0.0443 | locus YML032C, strain rad52, active compounds read low 0.0719 | locus YML120C, strain ndi1, active compounds read low 0.0723 | locus YML124C, strain tub3, active compounds read low 0.0588 | locus YMR058W, strain fet3, active compounds read low 0.06 | locus YMR078C, strain ctf18, active compounds read low 0.0715 | locus YMR125W, strain sto1, active compounds read low 0.0705 | locus YMR129W, active compounds read low 0.0593 | locus YMR205C, strain PFK2, active compounds read low 0.0865 | locus YMR223W, strain ubp8, active compounds read low 0.064 | locus YMR231W, strain pep5, active compounds read low 0.0739 | locus YMR307W, strain GAS1, active compounds read low 0.095 | locus YNL067W, strain RPL9B, active compounds read low 0.0449 | locus YNL071W, strain lat1, active compounds read low 0.0618 | locus YNL183C, strain NPR1, active compounds read low -0.000219 | locus YNL209W, strain ssb2, active compounds read low 0.0615 | locus YNL233W, strain BNI4, active compounds read low 0.0507 | locus YNL248C, strain rpa49, active compounds read low 0.0739 | locus YNL250W, strain rad50, active compounds read low 0.232 | locus YNL271C, strain bni1, active compounds read low 0.0767 | locus YNL298W, strain CLA4, active compounds read low 0.0832 | locus YNL307C, strain MCK1, active compounds read low 0.0665 | locus YNL322C, strain KRE1 (second series), active compounds read low 0.0815 | locus YNR049C, strain mso1, active compounds read low 0.0574 | locus YNR052C, strain pop2, active compounds read low 0.0618 | locus YOL147C, strain pex11, active compounds read low 0.0569 | locus YOR001W, strain rrp6, active compounds read low 0.0782 | locus YOR061W, strain CKA2, active compounds read low 0.0448 | locus YOR069W, strain VPS5, active compounds read low 0.0463 | locus YOR070C, strain gyp1, active compounds read low 0.0582 | locus YOR080W, strain dia2, active compounds read low 0.0666 | locus YOR083W, strain WHI5, active compounds read low 0.065 | locus YOR106W, strain vam3, active compounds read low 0.0665 | locus YOR136W, strain idh2, active compounds read low 0.0719 | locus YOR144C, strain elg1, active compounds read low 0.0552 | locus YOR184W, strain ser1, active compounds read low 0.075 | locus YOR231W, strain MKK1, active compounds read low 0.112 | locus YOR265W, strain rbl2, active compounds read low 0.065 | locus YOR270C, strain vph1, active compounds read low 0.0914 | locus YOR290C, strain snf2, active compounds read low 0.0645 | locus YOR316C, strain cot1, active compounds read low 0.0584 | locus YPL051W, strain arl3, active compounds read low 0.0639 | locus YPL078C, strain atp4, active compounds read low 0.0652 | locus YPL106C, strain sse1, active compounds read low 0.1 | locus YPL240C, strain hsp82, active compounds read low 0.0579 | locus YPL256C, strain CLN2, active compounds read low 0.116 | locus YPR119W, strain clb2, active compounds read low 0.0624 | locus YPR141C, strain kar3, active compounds read low 0.0848 | locus YPR163C, strain tif3, active compounds read low 0.0697 | locus YPR167C, strain met16, active compounds read low 0.0631 | strain wtn01, active compounds read low 0.0656
